These results are taken from PubChem BioAssay (NCATS).

Assay [1] in a line: Viability qHTS for spleen associated tyrosine kinase inhibitor (SYKi) naive MV4-11 cells (AID 1963823). Note: nearly all actives have a fitted effect of over 40% in size. An outline of the steps:
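SYKi-naive MV4-11 AML cells, 500 per well, were exposed to library compounds for 72 hr at 37 C, 5% CO2. Viability was then read by CellTiter-Glo luminescence after 10 min at room temperature.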
For orientation: qHTS replaces the single test concentration by a dilution series.

Assay [2] is described as follows: Viability qHTS for spleen associated tyrosine kinase inhibitor (SYKi) drug resistant MV4-11 cells (AID 1963824). Note: nearly all actives have a fitted effect of over 35% in size. In a few lines: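 CellTiter-Glo luminescence, read 10 min after reagent addition, reports viability after a 72 hr compound exposure. Cells are an MV4-11 line made resistant to SYK inhibition, seeded at 500 per well onto compound-containing plates.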
Assay [3] in a line: Quantitative highthroughput screen to assess conditional lethalithy of NOMO1 cells grown in RPMI1640 with untreated serum (RPMI+s) (AID 1963876).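 For Viability: 100% = DMSO wells and 0% = empty wells without cells.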 Note: nearly all actives have a fitted effect of over 35% in size. An outline of the steps: (§1)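 Each medium arm—HPLM with 10% dialyzed FBS, or RPMI1640 with 5 mM glucose and 10% untreated or dialyzed FBS—was screened against an 11-point, 3-fold compound titration for 48 h at 37 °C, with CellTiter-Glo luminescence as endpoint.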

The nature of assay [4]: Quantitative highthroughput screen to assess conditional lethalithy of NOMO1 cells grown in RPMI1640 with dialyzed fetal bovine serum (RPMI+ds) (AID 1963877).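 For Viability: series mostly up to about 46 µM; 100% = DMSO control wells and 0% = empty wells.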 Note: nearly all actives have a fitted effect of over 30% in size. In a few lines: as §1
Assay [5] is described as follows: Quantitative highthroughput screen to assess conditional lethalithy of NOMO1 cells grown in Human Plasma-Like Medium with dialyzed fetal bovine serum (HPLM+ds) (AID 1963878).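 For Viability: 100% = DMSO wells and 0% = empty wells on each plate.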 Note: nearly all actives have a fitted effect of over 35% in size. In a few lines: as §1
A short description of assay [6]: Quantitative highthroughput screen to assess conditional lethalithy of SEM cells grown in Human Plasma-Like Medium with dialyzed fetal bovine serum (HPLM+ds) (AID 1963882). For Viability: series mostly up to about 46 µM. Note: nearly all actives have a fitted effect of over 35% in size. In a few lines: as §1
Assay [7] is described as follows: Cellular viability qHTS for adrenocortical cancer (ACC) cell line NCI-H295R (AID 1963990). Note: nearly all actives have a fitted effect of over 60% in size. An outline of the steps:
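CellTiter-Glo ATP luminescence, read 48 h after compound addition, measured viability of NCI-H295R adrenocortical cells grown serum-free with ITS. Final concentrations spanned up to 46 uM. Data normalized to DMSO and doxorubicin, fitted for IC50 and maximal response.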

Assay [8] in a line: Quantitative highthroughput screen to assess conditional lethalithy of P12 Ichikawa cells grown in RPMI1640 with dialyzed fetal bovine serum (RPMI+ds) (AID 1963880).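 For Viability: 100% = DMSO wells and 0% = empty wells on each plate.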 Note: nearly all actives have a fitted effect of over 35% in size. The settings on record: Potency: P12-Ichikawa viability. An outline of the steps: as §1
The nature of assay [9]: Quantitative highthroughput screen to assess conditional lethalithy of P12 Ichikawa cells grown in RPMI1640 with untreated serum (RPMI+s) (AID 1963881).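 For Viability: series mostly up to about 46 µM; 100% = DMSO wells and 0% = empty wells without cells.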 Note: nearly all actives have a fitted effect of over 35% in size. The conditions noted are these: Potency: viability. An outline of the steps:
as §1

Assay [10] is described as follows: Quantitative highthroughput screen to assess conditional lethalithy of SEM cells grown in RPMI1640 with unreated serum (RPMI+s) (AID 1963883).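 For Viability: 100% = DMSO wells and 0% = empty wells without cells.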 Note: nearly all actives have a fitted effect of over 35% in size. In a few lines:
as §1

Assay [11] in a line: Quantitative highthroughput screen to assess conditional lethalithy of SEM cells grown in RPMI1640 with dialyzed fetal bovine serum (RPMI+ds) (AID 1963884).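 For Viability: series mostly up to about 46 µM; 100% = DMSO control wells and 0% = empty wells without cells.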 Note: nearly all actives have a fitted effect of over 35% in size. An outline of the steps: as §1
Assay [12] in a line: Cellular viability qHTS for adrenocortical cancer (ACC) cell line SW-13 (AID 1963989).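 For activity (max response): cells grown in serum-free medium with ITS supplement; % is set by controls: 0 for no effect and ±100 for the full control effect.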 Note: nearly all actives have a fitted effect of over 65% in size. The conditions noted are these: SW-13 ACC cells viability, CellTiter-Glo, 48 h; activity (max response): active compounds read low. In a few lines:
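Viability was read as CellTiter-Glo luminescence after 48 h compound treatment (up to 46 uM final) of SW-13 cells grown serum-free; titration curves were fit with a four-parameter logistic model to give IC50 and efficacy.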

Assay [13] can be described thus: Quantitative highthroughput screen to assess conditional lethalithy of P12 Ichikawa cells grown in Human Plasma-Like Medium with dialyzed fetal bovine serum (HPLM+ds) (AID 1963879). Note: nearly all actives have a fitted effect of over 35% in size. The settings on record: Potency: viability. In a few lines: as §1

Values joined by “and” are separate entries in the source; they are usually repeats but may differ in a detail not shown here. Equal values may be shown once. Inconclusive results are not listed. Values without a mark were called inactive. Active and inactive are the calls of the source. Calls come from the whole dose curve; as a rule, active = well fitted curve in the direction sought with a large enough effect; inconclusive = small, poorly fitted or top-dose-only effect, or another doubt; inactive = no such curve, though single readings can be large; an effect the other way counts as inactive or inconclusive.
Potency is the fitted concentration of half-maximal effect.

For `O=C1CCCC2=C1C(c1[nH]ncc1Cl)N=C(Nc1nc3ccccc3o1)N2` (stereo not drawn), the Potency in assay [1] is 8.33 µM (active); in [2], 14.6 µM (active) and 13.2 µM (active); in assay [5] it was 18.7 µM (active). In addition, the Potency result in [3], in assay [4], in [6] and in assay [7] was “inactive” throughout.
Turning to `OC[C@@H](O)[C@@H](O)[C@H](O)[C@@H](O)CO`, the Potency entry in assay [1], in assay [2], in assay [3], in assay [4], in assay [5] and in assay [8] was “inactive” in each case. Moreover, the Potency entry in assay [9], in assay [6], in [10], in [11] and in assay [7] was “inactive” throughout.
For the molecule `Cc1cc([C@@H](C)Nc2ccccc2C(=O)O)c2nc(N3CCOCC3)cc(=O)n2c1`, the Potency in assay [1] was 5.01 µM (active) and 5.25 µM (active); in assay [2] it was 7.08 µM (active) and 5.25 µM (active); in assay [3] it was 13.6 µM (active); in [4] it was 12.1 µM (active); in [5], 8.55 µM (active); in assay [6], 13.6 µM (active). In addition, the Potency is 10.8 µM (active) in assay [10] and 9.59 µM (active) in [11].
For the molecule `CCOC(=O)c1ccc(C#Cc2ccc3c(c2)C(C)(C)CCS3)nc1`, the Potency is 5.25 µM (active) in [1] and 3.76 µM (active) in assay [2]. Also, the Potency entry in assay [3], in [4], in [5], in assay [8], in assay [9] and in [6] was “inactive” in each case. In addition, the Potency entry in assay [10] and in assay [11] was “inactive” throughout. The activity (max response) in [12] was -8.69%.
Consider `N#Cc1c(N(CC(=O)O)CC(=O)O)sc(C(=O)O)c1CC(=O)O`, for which the Potency entry in assay [1], in assay [2], in assay [3], in assay [4], in assay [5] and in assay [7] was “inactive” in each case. Moreover, in [6], the Potency was 13.2 µM (active). Also, the activity (max response) in assay [12] was 0.42%.
Regarding `COc1ccc(COc2cc3oc(=O)c4cc(C(C)O)ccc4c3cc2OC)cc1` (stereo not drawn), the Potency result in assay [1], in assay [3], in assay [4], in assay [5], in assay [8] and in assay [7] was “inactive” throughout. Besides, the Potency is 8.2 µM (active) and 4.68 µM (active) in assay [2]; 18.7 µM (active) in [9]; 18.7 µM (active) in [6].
As to `Cc1ccc(C(=O)Nc2cccc(C(F)(F)F)c2)cc1Nc1nc(-c2cccnc2)nc2c1cnn2C`, the Potency in assay [1] is 8.33 µM (active); in assay [2], 6.61 µM (active); in assay [12], 2.51 µM (active); in [7] it was 3.16 µM (active). The Potency result in assay [3], in assay [4], in [5], in [8] and in assay [9] was “inactive” in each case.
Turning to `CC#C[C@]1(O)CC[C@H]2[C@@H]3CCC4=CC(=O)CCC4=C3[C@@H](c3ccc(N(C)C)cc3)C[C@@]21C`, the Potency in [1] was 18.6 µM (active); in assay [2], 21.1 µM (active) and 16.6 µM (active); in assay [3], 6.62 µM (active); in assay [4] it was 7.43 µM (active); in assay [5], 8.33 µM (active); in assay [13], 9.35 µM (active). Further, in assay [7], the Potency was 20.6 µM (active) and 25.1 µM (active).
Turning to `CN1C2CCC1CC(OC(=O)C(CO)c1ccccc1)C2` (stereo not drawn), the Potency entry in assay [1], in [2], in assay [3], in assay [4], in assay [5] and in assay [6] was “inactive” throughout. For the same molecule, the Potency entry in assay [11] and in assay [7] was “inactive” in each case. In addition, in assay [12], the activity (max response) is -20.1%.
As to `Cc1nc(Nc2n[nH]c3c2CN(C(=O)N[C@H](CN(C)C)c2ccccc2)C3(C)C)c2sccc2n1`, the Potency in [1] was 0.0132 µM (active); in [2] it was 0.0118 µM (active); in assay [3], 1.32 µM (active); in assay [4], 3.72 µM (active); in [5] it was 1.48 µM (active); in assay [8] it was 1.48 µM (active). The Potency in [9] was 1.66 µM (active); in assay [6] it was 0.743 µM (active); in assay [10], 0.332 µM (active); in [7], 28.2 µM (active).
For the molecule `COc1c(C)cnc(Cn2cnc3c(Cl)nc(N)nc32)c1C`, the Potency is 0.132 µM (active) in [1]; 0.235 µM (active) in assay [2]; 0.743 µM (active) in [3]; 0.662 µM (active) in assay [4]; 0.662 µM (active) in assay [5]; 0.372 µM (active) in [6]. The Potency in [10] is 0.264 µM (active); in assay [11], 0.296 µM (active); in assay [12], 2 µM (active); in assay [7] it was 1.78 µM (active).
Consider `CNC(=O)[C@H](Cc1ccccc1)NC(=O)[C@H](CC(C)C)[C@H](CSc1cccs1)C(=O)NO`, for which the Potency in [1] is 5.25 µM (active); in [2] it was 2.95 µM (active); in assay [8], 11.8 µM (active); in assay [9], 9.35 µM (active); in [6] it was 16.6 µM (active); in [11], 14.8 µM (active). For the same molecule, the Potency result in [3], in [4], in assay [5] and in assay [7] was “inactive” throughout. The activity (max response) in assay [12] is -14.2%.
For the molecule `COc1ccc(-c2oc3c(CC=C(C)C)c(O)cc(O)c3c(=O)c2O)cc1`, the Potency in assay [1] was 8.33 µM (active); in assay [2], 13.2 µM (active). The Potency result in assay [3], in assay [4], in assay [5], in assay [8], in assay [6] and in [10] was “inactive” each time. For the same molecule, the Potency entry in assay [11] and in assay [7] was “inactive” each time.
As to `C[C@H]1[C@@H](OC(=O)CCC(=O)O)O[C@@H]2O[C@@]3(C)CC[C@@H]4[C@H](C)CC[C@@H]1[C@@]24OO3`, the Potency was 0.934 µM (active) in [1]; 1.16 µM (active) in assay [2]; 1.66 µM (active) in assay [3]; 1.32 µM (active) in assay [4]; 2.09 µM (active) in assay [5]; 6.62 µM (active) in [8]. Moreover, the Potency is 5.26 µM (active) in assay [9], 3.72 µM (active) in assay [10], 4.18 µM (active) in assay [11] and 17.8 µM (active) in assay [7].
Consider `Cn1cnc(=N)c2[nH]cnc21`, for which the Potency entry in [1], in assay [2] and in assay [7] was “inactive” throughout. In addition, the Potency in assay [3] is 7.43 µM (active); in [4] it was 6.62 µM (active); in assay [5] it was 4.69 µM (active); in assay [8], 7.43 µM (active); in [6] it was 3.32 µM (active); in assay [10], 2.35 µM (active). In addition, the Potency in [11] is 3.32 µM (active).
`CNC(=O)c1ccc2c(C(=Nc3cccc(CN(C)C)c3)c3ccccc3)c(O)[nH]c2c1`: the Potency in assay [1] was 2.95 µM (active); in [2], 5.8 µM (active) and 3.72 µM (active); in [3], 20.9 µM (active); in assay [4], 18.7 µM (active); in [5] it was 16.6 µM (active); in assay [6], 1.87 µM (active). The figures for the Potency in assay [11] and in assay [7] were 1.32 µM (active) and 22.4 µM (active), respectively.
